Sm TGR block: qHTS Assay for the Inhibitors of Schistosoma Mansoni Peroxiredoxins; Schistosoma mansoni thioredoxin glutathione reductase (TGR), Q962Y6; purified TGR, DTNB reduction, TNB absorbance 405 nm; Potency, µM (highest dose often 114 µM), for inactives: top-dose activity change, negative = inhibition, actives largely listed as inhibitors; actives 3% (n = 360,000); also: % is scaled to controls: 0 for no effect and ±100 for the full control effect; nearly all actives have a fitted effect of over 60% in size
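TGR 20 nM + NADPH 100 uM (dispensed conc.), cpd preinc 15 min RT; start with NADPH (500 uM addition) then DTNB (15 mM addition). Kinetic TNB absorbance, 405 nm filter. Four-parameter Hill fit across titration.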
Pf growth 96h: Primary qHTS for delayed death inhibitors of the malarial parasite plastid, 96 hour incubation; P. falciparum luciferase reporter growth, 96 h; AID 504834, 2011; Potency, µM (doses to about 28.7 µM), inactives show at the highest dose activity change, negative = inhibition, most hits filed as inhibitors; actives 6.9% (n = 320,000); also: % is scaled to controls: 0 for no effect and ±100 for the full control effect
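Infected RBCs, 2% Hct / 0.05% parasitemia final; luciferase-reporter P. falciparum; cpd 96 h, 37 C, 5% CO2; luciferase detection reagent; luminescence.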
SARS PLP yeast: qHTS of Yeast-based Assay for SARS-CoV PLP | S. cerevisiae expressing SARS-CoV PLpro, growth rescue | Potency, µM (highest dose often 32.9 µM), without a hit: at the top dose activity, positive = growth rescue, usual class: activators | actives 0.19% (n = 330,000); calls by dose curve; also: 0% is about no effect; nearly all actives have a fitted effect of over 55% in size
Pf growth 48h: Primary qHTS for delayed death inhibitors of the malarial parasite plastid, 48 hour incubation; P. falciparum luciferase growth in erythrocytes, 48 h; Potency, µM (doses to about 28.7 µM), inactives show at the top dose activity change, negative = inhibition, actives largely listed as inhibitors; actives 5.9% (n = 310,000); AID 504832, 2011; also: % is scaled to controls: 0 for no effect and ±100 for the full control effect
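Growth was read as firefly luciferase luminescence after a 48 h, 37 C, 5% CO2 exposure of compounds to reporter-bearing P. falciparum cultures (0.1% parasitemia, 2% hematocrit final) in Albumax-supplemented RPMI 1640.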
Starred values were filed as active, the others as inactive; ? = inconclusive; · = not tested or not shown; [ ] = remark or other dose. This is a sample that favours compounds with a hit; in the whole collection about 12% have one here. Unless noted, calls follow the shape of the dose curve; as a rule, active = well fitted curve in the direction sought with a large enough effect; inconclusive = small, poorly fitted or top-dose-only effect, or another doubt; inactive = no such curve, though single readings can be large; an effect the other way counts as inactive or inconclusive. Potency is read from the fitted curve at half-maximal effect.

SMILES	Sm TGR block	Pf growth 96h	SARS PLP yeast	Pf growth 48h
Cc1cc(C)c2c(=O)cc(C(=O)Nc3c(C)n(C)n(-c4ccccc4)c3=O)oc2c1	20.3%	·	·	·
Cc1cc2c(s1)c1c(C)nn(Cc3ccc(F)cc3)c(=O)c1n2C	0.2%	13.7%	4.0%	-0.1%
Cc1ccc(CN(Cc2cccnc2)C(=O)CN2C(=O)COc3ccccc32)o1	10µM*	50.1%	-2.2%	5.0%
CCOC(=O)N1CCN(C(=O)CNC(=O)c2ccc(Br)cc2)CC1	-3.3%	?	6.7%	15.5%
COc1ccc(CCn2c(SCC(=O)Nc3cc(C)on3)nc3ccsc3c2=O)cc1OC	7.6%	·	-1.5%	8.28µM*
O=C(CC1NCCNC1=O)Nc1cccc(F)c1 (configuration not stated)	-3.2%	·	·	·
CCC(Sc1ncnc2sc3c(c12)CCCC3)C(=O)OCC(C)C (configuration not stated)	1.4%	·	·	·
CC[n+]1c(/C=C/N(C)c2ccccc2)oc2ccccc21	-0.6%	-14.2%	-14.4%	0.928µM*
CC(C)(C)n1nnnc1C(c1cccs1)N(Cc1ccc(Cl)cc1)CC1CCCO1 (configuration not stated)	0.0%	?	·	13.1µM*
Cc1ccc(S(=O)(=O)c2nnn3c2nc(N2CCCC(C)C2)c2cc(Cl)ccc23)cc1C (configuration not stated)	1.3%	·	·	·
COc1ccc(N(CC(=O)NC2CCCCC2)C(=O)c2ccc(C)s2)c(OC)c1	0.4%	-25.1%	-1.2%	?
Cc1cc(C)c2oc(-c3cc(NC(=O)Cc4ccccc4)ccc3Cl)nc2c1	0.6%	·	·	·
CCOC(=O)C1CCN(S(=O)(=O)c2nc3nc(C)cc(C)n3n2)CC1	-1.0%	10.4µM*	4.2%	2.0%
O=C(Nc1ccc(C(F)(F)F)cc1)N1CCN(c2ccnc3cc(Cl)ccc23)CC1	5.4%	?	-16.4%	1.47µM*
O=C(/C=C/c1ccccc1)NC(=O)c1ccccc1O	-4.0%	1.65µM*	-6.1%	1.31µM*
COC(=O)c1ccccc1S(=O)(=O)N1CCC(C(=O)Nc2ccc(N3CCOCC3)cc2)CC1	·	·	-0.1%	·
COc1ccc(C(=O)N=c2sc3cc(Cl)ccc3n2C)cc1	-4.1%	·	·	·
CCN(CCO)C(=O)c1ccc2nc(Cc3cccc(Cl)c3)oc2c1	-3.2%	72.2%	12.1%	2.1%
O=C(NC1CC1)C1CCN(C2CCN(C(=O)Cc3ccc4c(c3)OCO4)CC2)CC1	?	11.7µM*	0.3%	0.8%
Cc1ccc(NC(=O)c2cccc(S(=O)(=O)NCc3ccccc3)c2)nc1	0.3%	-6.0%	-4.5%	?
CC(=O)c1ccc(NC(=O)C2CCC(CNS(=O)(=O)c3ccc4c(c3)CCCC(=O)N4)CC2)cc1 (configuration not stated)	4.8%	·	·	·
CC1CCc2cc(F)ccc2N1C(=O)CSc1nnc2c(n1)[nH]c1ccc(F)cc12 (configuration not stated)	13.3%	?	4.2%	1.04µM*
Cc1ccc2cc(CN(Cc3ccc(F)cc3)Cc3nnnn3C3CCCC3)c(=O)[nH]c2c1	-4.8%	50.9%	-1.0%	3.7µM*
COc1cccc(N2CCN(c3ncnc4onc(-c5ccc(Cl)cc5)c34)CC2)c1	11.6%	·	·	·
CN(C(=O)COC(=O)c1ccccc1Nc1ccccc1)c1c(N)n(Cc2ccccc2)c(=O)[nH]c1=O	-0.5%	?	0.2%	?
SMILES	Sm TGR block	Pf growth 96h	SARS PLP yeast	Pf growth 48h
CC(C)(C)c1ccc(CSc2nc3c(c(=O)[nH]2)CCCC3)cc1	-11.4%	·	·	·
COc1cccc(-c2c(-c3cc(OC)cc(OC)c3)n(C)c3ccc(-c4cnc(OC)nc4)cc23)c1	-3.9%	?	-2.3%	?
COC(=O)c1cc(S(=O)(=O)NCc2cccc(Br)c2)c[nH]1	-0.5%	9.28µM*	3.6%	8.9%
COc1ccc(NC(=O)CC2C(=O)N(c3ccc(F)cc3)C(=O)N2Cc2ccco2)cc1 (configuration not stated)	1.6%	·	·	·
O=C(CSc1cccc2cccnc12)N/N=C/c1ccc(O)cc1	-0.3%	10.4%	-0.2%	-13.3%
COc1ccc(S(=O)(=O)N2CCCCCC2)cc1C(=O)N1CCN(c2ccccc2O)CC1	?	4.65µM*	0.0%	2.33µM*
C=CCn1c(SC(C)C(=O)NCc2ccc3c(c2)OCO3)nc2scc(-c3ccccc3)c2c1=O (configuration not stated)	-25.5%	6.57µM*	2.5%	?
O=c1cc(-c2ccccc2)nc(SCCOc2ccccc2Cl)[nH]1	·	7.38µM*	-0.2%	6.9%
Cc1ccc(Cl)cc1NC(=O)c1cc(-c2ccc3c(c2)OCCO3)on1	-3.7%	·	·	·
N#Cc1cc(Oc2cccc3cccnc23)c(-n2nnc3ccccc32)cc1C#N	?	-1.9%	-11.5%	1.85µM*
CC(=O)Nc1ccc(NC(=O)c2ccc(-n3c(C)ccc3C)cc2)cc1	0.2%	?	3.5%	-13.5%
COc1ccc(CNc2ncc(-c3cccc([N+](=O)[O-])c3)n2C)c(OC)c1OC	-10.1%	4.65µM*	-3.4%	-4.0%
O=[N+]([O-])c1cc(Br)c(OCc2nnc(-c3ccccc3)o2)c(Br)c1	8.5%	-3.8%	-2.3%	?
Cc1cccc2cccnc12	-4.5%	-9.7%	0.6%	19.7%
CCCOc1ccc(C(=O)Nc2ccc(S(=O)(=O)N3C[C@@H]4C[C@@H](C3)c3cccc(=O)n3C4)cc2)cc1	1.6%	4.65µM*	-0.4%	2.08µM*
CCn1c(COc2ccc(C)cc2)nnc1SCC(=O)C(C)(C)C	-12.1%	-3.4%[5.75 µM]	-0.9%	?
Cc1ccc(S(=O)(=O)NCC2CCC(C(=O)NCc3cccs3)CC2)cc1 (configuration not stated)	-11.9%	10.4µM*	-4.5%	-0.7%
CCOC(=O)c1c(NC(=O)CSc2cn(CCNC(=O)c3c(F)cccc3F)c3ccccc23)sc2c1CCCC2	4.4%	·	·	·
COc1ccc2nc(C)c3c(c2c1)OC(C(C)(Cl)Br)C3 (configuration not stated)	-22.1%	-1.9%	0.9%	2.8%
CCCCn1c(N)c(N(CCC(C)C)C(=O)c2ccc([N+](=O)[O-])s2)c(=O)[nH]c1=O	-15.4%	?	-3.8%	9.28µM*
O=C(O)CCCNC(=O)/C=C/c1ccco1	4.47µM*	55.1%	0.3%	32.8%
Cn1c(=O)[nH]c(=O)c2c1nc(Br)n2CCC(=O)c1ccccc1	12.6µM*	-29.2%	?	4.0%
COCCNC(=O)CN1C(=O)NC2(CCCc3ccccc32)C1=O (configuration not stated)	-14.6%	18.1%	-0.7%	5.2%
C=CCC[C@@H](Cc1ccc(F)cc1)C(=O)OC[C@@H]1CCCN1C(=O)[C@@H](CC=C)CC(=O)N[C@@H](CO)Cc1ccccc1	·	·	-23.5%	·
Cc1cc(C(C)(C)C)cc(C)c1COC(=O)c1cccnc1	0.1%	?	-0.5%	?
COc1cccc2c1O/C(=N\O)C(C(=O)Nc1ccc(C)cc1)C2 (configuration not stated)	3.9%	-17.8%	-3.1%	13.7%
COCCN(Cc1ccccc1)C(=O)C1CCN(S(=O)(=O)c2ccc3c(c2)OCCO3)CC1	0.4%	11.7µM*	1.1%	?
Cc1c(NC(=O)c2ccc(Br)o2)cccc1-c1nc2ccccc2o1	0.1%	·	·	·
CC(C)CN1C=C2C(=O)C(C)(OC(=O)C3CCCC3)C(=O)C=C2C=C1c1ccsc1 (configuration not stated)	-1.8%	10.4µM*	-1.7%	?

Screening results deposited in PubChem BioAssay by National Center for Advancing Translational Sciences (NCATS).
